Gli-Sufu block = Gli-Sufu pathway antagonists, primary screen, luciferase luminescence, Sufu-KO-LIGHT cells, uHTS | Sufu-KO-LIGHT fibroblasts, Gli luciferase reporter luminescence | inhibition, % at 5 µM | 0.74% of 340,000 active | AID 588413, 2011;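 active = inhibition above about 55%, limit read from the data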
NCOA1 inh = SRC1 coactivator transcriptional activity inhibitors, primary screen, cell-based, luminescence | inhibition, % at 3.6 µM | HEK293 GAL4-SRC1 luciferase reporter | 0.12% of 360,000 active | Nuclear receptor coactivator 1 (Homo sapiens), Q15788 | AID 588354, 2011;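 active = inhibition above the campaign mean plus 3 SD, with each screening campaign given its own cutoff, cut at about 60% in these data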
NR5A2 inv ag = LRH-1 (NR5A2) inverse agonists, primary screen, cell-based, luminescence, HEK293T, StAR-luciferase reporter | AID 602396, 2012 | 0.13% of 360,000 active | LRH-1 transfected, 24 h | Nuclear receptor subfamily 5 group A member 2 (Homo sapiens), O00482 | inhibition, % at 3.6 µM;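 active = inhibition above the mean inhibition of all tested compounds plus 3 SD, cut at about 73% in these data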
COUP-TFII inh = NR2F2 transcriptional activity inhibitors, primary screen, cell-based, luciferase reporter, HEK293T, luminescence; inhibition, % at 8.6 µM; HEK293T NGFI-A luciferase reporter; COUP transcription factor 2 (Homo sapiens), P24468; AID 686940, 2013; 0.7% of 370,000 active;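 active = inhibition above a per-plate cutoff, mean inhibition of test wells between control levels plus 3 SD, cut at about 38% in these data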;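 note: cells cotransfected with COUP-TFII expression vector driving the NGFI-A reporter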
Target sequence (P24468 whole entry, looked up): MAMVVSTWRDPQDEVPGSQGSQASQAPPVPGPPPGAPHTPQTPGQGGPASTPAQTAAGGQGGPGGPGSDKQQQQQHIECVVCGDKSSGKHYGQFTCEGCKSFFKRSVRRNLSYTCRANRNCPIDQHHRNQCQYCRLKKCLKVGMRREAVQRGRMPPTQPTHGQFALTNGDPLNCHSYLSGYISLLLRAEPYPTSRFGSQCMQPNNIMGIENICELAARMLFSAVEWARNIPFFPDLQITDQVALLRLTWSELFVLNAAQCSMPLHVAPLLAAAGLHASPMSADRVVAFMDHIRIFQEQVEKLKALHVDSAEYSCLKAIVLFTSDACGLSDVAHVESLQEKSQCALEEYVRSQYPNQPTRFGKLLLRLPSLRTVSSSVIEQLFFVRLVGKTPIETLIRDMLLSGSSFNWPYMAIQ
NCOA2 inhibitor = inhibition of GAL4-SRC2 driven luciferase reporter, primary screen, SRC2 inhibitor project, cell-based, luminescence. HEK293 GAL4-SRC2 luciferase reporter. 0.17% of 370,000 active. inhibition, % at 9 µM. AID 651957, 2012;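 active = inhibition above the mean inhibition of all tested compounds plus 3 SD, set per campaign, cut at about 52% in these data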
NCOA3 inh = SRC3 coactivator transcriptional activity inhibitors, primary screen, cell-based, luminescence; Nuclear receptor coactivator 3 (Homo sapiens), Q9Y6Q9; HEK293 GAL4-SRC3 luciferase reporter; inhibition, % at 3.6 µM; 0.17% of 360,000 active;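 active = inhibition above a per-campaign cutoff, the mean of all compounds plus 3 SD, cut at about 60% in these data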;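 note: higher means less SRC3-driven luciferase light from the GAL4 reporter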
Gli antag conf = Gli-SUFU pathway antagonists, confirmation, single concentration, luciferase luminescence, Sufu-KO-LIGHT cells; inhibition, % at 5 µM; 40% of 2,500 active; shares compounds with Gli-Sufu block; Gli luciferase reporter;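 active = mean inhibition at 5 µM reaching about 45%, limit read from the data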
SufuKO cytotox = cytotoxicity in Sufu-KO-LIGHT cells, confirmation, cytotoxicity control for Gli-SUFU antagonist project, cell-based, ATP luminescence, single concentration; cytotoxicity, % at 5 µM; shares compounds with Gli-Sufu block; AID 651994, 2013; 32% of 2,500 active;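 active = mean cytotoxicity at 5 µM above about 25%, limit read from the data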;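 note: cells exposed to compound overnight for roughly 16 to 18 hours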
Wnt3a counter = Wnt3a reporter signal inhibition, confirmation, counter-screen for Gli-SUFU antagonist project, Wnt-LIGHT cells, luminescence, single concentration; shares compounds with Gli-Sufu block; Wnt3a-driven luciferase reporter; inhibition, % at 6.25 µM; 20% of 2,500 active;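 active = mean inhibition above about 25%, limit read from the data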
VP16 Luc counter = Gal4-VP16 luciferase reporter inhibitors, counter-screen for COUP-TFII antagonist project, cell-based, luminescence, HEK293; inhibition, % at 8.5 µM; AID 687007, 2013; 25% of 2,500 active; shares compounds with COUP-TFII inh; in the data active = inhibition above about 13%
COUP-TFII conf = NR2F2 transcriptional activity inhibitors, confirmation, cell-based, luciferase reporter, HEK293, triplicate; inhibition, % at 8.5 µM; 45% of 2,500 active; HEK293 NGFI-A luciferase reporter, luminescence; shares compounds with COUP-TFII inh;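 active = mean inhibition over three repeats above a set limit taken from the earlier primary screen, cut at about 38% in these data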
Numbers stand for hits; . = inactive; / = not tested or not shown. Shown are actives, neighbours in structure and some others; about 1.3% of the full set was active somewhere.

SMILES	Gli-Sufu block	NCOA1 inh	NR5A2 inv ag	COUP-TFII inh	NCOA2 inhibitor	NCOA3 inh	Gli antag conf	SufuKO cytotox	Wnt3a counter	VP16 Luc counter	COUP-TFII conf
CC(=O)c1cn(CC(=O)Nc2ccc(C)cc2C)c2ccccc12	.	.	.	50.3	.	.	/	/	/	13.8	53.8
CN(C)CCCNS(=O)(=O)c1ccc(N2CCN(Cc3ccc4c(c3)OCO4)CC2)c([N+](=O)[O-])c1	.	.	.	40	.	.	.	.	.	.	.
CCc1ccc(CN(C)C(=O)c2cc(COc3cccc4cnccc34)on2)cc1	65	.	.	66	.	.	62	25	.	.	57
Cc1nn(CC(=O)NC(C)CCc2ccccc2)c(=O)c2nn(-c3ccccc3)c(C)c12 (stereo not drawn)	.	.	.	.	.	.	.	.	.	/	/
Cc1cc(N2CCN(c3cccc(C(F)(F)F)c3)CC2)n2ncnc2n1	.	.	.	.	.	.	/	/	/	/	/
CC(C)CNC(=O)OCc1cn(Cc2c(F)cccc2F)nn1	/	/	/	.	.	/	/	/	/	/	/
O=S(=O)(NCc1ccncc1)c1ccc(Br)s1	70.4	.	.	63.4	.	.	63.9	44.1	45.9	.	53.8
O=C(Nc1ccccc1)C1=C[C@@H](C2CCCCC2)C[C@@H](OCCCCO)O1	68	.	.	40	.	.	80	.	.	.	.
Nn1c(SCC(=O)Nc2cccc3ccccc23)nnc1-c1cc(-c2ccccc2)n[nH]1	/	/	/	.	.	/	/	/	/	/	/
Nc1ncnc2c(C3OC(CO)C(O)C3O)c[nH]c12 (stereo not drawn)	87	94	100	82	70	94	89	85	101	49	81
CCC(=O)N1CCc2cc(Br)cc(S(=O)(=O)N3CCC(C(=O)NC(C)(C)C)CC3)c21	.	.	.	.	.	.	.	.	.	/	/
O=C(NCC(c1ccco1)N1CCCC1)c1ccc(Cl)c(S(=O)(=O)N2CCc3ccccc32)c1 (stereo not drawn)	67	.	.	66	.	.	59	34	28	.	50
COc1cc(S(=O)(=O)NCc2ccncc2)ccc1Br	67.8	.	.	56.3	.	.	61.0	.	30.4	.	43.5
Cc1ccc(CSCCNC(=O)CSCc2ccc([N+](=O)[O-])cc2)cc1	.	.	.	.	.	.	.	.	.	/	/
Cc1cc(Br)c(S(=O)(=O)NCc2ccncc2)cc1C	.	.	.	54.0	.	.	52.0	.	25.9	.	47.0
NC(=O)c1ccc(NC(=O)CSc2nnc(-c3ccccc3)n2-c2ccccc2)cc1	/	/	/	.	.	/	/	/	/	/	/
O=C(c1ccc2c(=O)n(Cc3ccc(Cl)cc3)c(=S)[nH]c2c1)N1CCOCC1	.	.	.	39	.	.	/	/	/	.	.
Cc1cccc(OCCC(=O)Nc2ccc(C)c(S(=O)(=O)N3CCCCC3)c2)c1	62	.	.	38	.	.	.	.	.	.	.
CCCCN(CCCC)C(=O)CN(C)S(=O)(=O)c1ccc2c(c1)n(C)c(=O)c(=O)n2C	.	.	.	.	.	.	/	/	/	/	/
Cn1cc(S(=O)(=O)N2CCc3ccccc32)cc1C(=O)NC(C)(C)C	61.2	.	.	59.3	.	.	58.1	35.1	.	.	45.2
COC(=O)[C@]12C[C@H](CC(=O)N3CCOCC3)C(=O)N(CCC3=CCCCC3)C1=C[C@H](C1CCCC1)O[C@@H]2C	/	/	/	.	.	/	/	/	/	/	/
O=S(=O)(c1ccc(C(F)(F)F)cc1)N1CCCc2nc(-c3ccccc3)ccc21	/	/	/	.	.	/	/	/	/	/	/
CC1=C(/C=C/C(C)=C/C=C/C(C)=C\C(=O)O)C(C)(C)CCC1	.	.	.	.	/	.	/	/	/	/	/
C=CCNC(=O)C1CCN(c2cncnc2)CC1	/	/	/	.	.	/	/	/	/	/	/
CC(=O)CCN1CCSCCS1(=O)=O	/	/	/	.	.	/	/	/	/	/	/
SMILES	Gli-Sufu block	NCOA1 inh	NR5A2 inv ag	COUP-TFII inh	NCOA2 inhibitor	NCOA3 inh	Gli antag conf	SufuKO cytotox	Wnt3a counter	VP16 Luc counter	COUP-TFII conf
COc1ccc(CN(C)Cc2nc(Cc3cccc(F)c3)no2)c2cccnc12	62.7	.	.	60.4	.	.	54.3	.	26.7	.	47.4
COc1ccc(-c2c[n+](CC(=O)OC3CC(C)CCC3C(C)C)c3n2CCC3)cc1 (stereo not drawn)	89.8	.	.	64.0	.	.	89.5	26.0	.	.	.
C[C@@H]1CN([C@@H](C)CO)C(=O)c2cc(NC(=O)Nc3ccc4c(c3)OCO4)ccc2O[C@H]1CN(C)S(=O)(=O)c1cn(C)cn1	.	.	.	.	.	.	/	/	/	/	/
CCOC(=O)C1=CCC(c2ccc([N+](=O)[O-])cc2)N(S(=O)(=O)c2ccc(C)cc2)C1 (stereo not drawn)	/	/	/	.	.	/	/	/	/	/	/
S=C(Nc1ccccc1)Nc1ccc(OCc2ccc(Cl)cc2Cl)cc1	58	.	.	76	82	.	68	29	103	70	71
CCOC(=O)C1(CCOc2ccccc2)CCN(Cc2cccc3c2OCO3)CC1	.	.	.	.	.	.	/	/	/	/	/
N#Cc1ccc(S(=O)(=O)N2CCCc3nc(-c4ccc(F)cc4)ccc32)cc1	/	/	/	.	.	/	/	/	/	/	/
CCCCN1C=CC(=C2C(=O)c3ccccc3C2=O)C=C1	/	.	.	80	76	.	/	/	/	67	67
COC(=O)[C@]12CCCCC=C1N(Cc1ccc(OC)cc1)C(=O)[C@@H]2CC(=O)NCCCCc1ccccc1	/	/	/	.	.	/	/	/	/	/	/
CCN(C1CCCCC1)S(=O)(=O)c1ccc(S(=O)(=O)NCc2ccncc2)cc1	60.1	.	.	54.7	.	.	50.4	30.6	55.0	.	.
COc1ccc(CN(C)c2ccc(S(=O)(=O)N3CCN(C)CC3)cc2[N+](=O)[O-])cc1OC	74.5	.	.	69.6	.	.	74.4	35.3	45.2	.	67.2
COc1nc(OC)nc(N2CCC(C(=O)NCc3cccc(OC)c3OC)CC2)n1	/	/	/	.	.	/	/	/	/	/	/

Screens (PubChem)
